# The whole screen tested about 38,000 compounds, of which about 1,200 (3.2%) showed an effect of 50% or more. The median lay at about -58%. Many of the other results were omitted from the sample, so strong results are more common in it than they were.
# Test system: Plasmodium falciparum
# Assay: Calibr Malaria Delayed Death Assay SOP
# Assay type: functional, organism-based
# Set-up: scale not given: in the data most compounds retested in dose-response had high values
# Settings: concentration 4.99e-06 (unit not given; other assays of the set use mol/L)
row,SMILES,Percent Effect
1,Cc1cc(C)n(C2CN(CC(O)COc3ccc(F)cc3)C2)n1 (stereo unspecified),-22.32%
2,O=C(Nc1ccccc1OC1CCOC1)c1ccon1 (stereo unspecified),-94.04%
3,Cc1cc(NC(=O)NCC2(O)CCCC2)ccn1,-130.9%
4,COCCc1noc(C2CCCN(c3nc(N)nc4c3CCCC4)C2)n1 (stereo unspecified),-100.3%
5,Cc1nc(N2CCCC2)nc2c1CCN(C(=O)C(C)C)CC2,-54.78%
6,CS(=O)(=O)NC1CC2(CCN(CCF)CC2)Oc2ccccc21.O=C(O)C(F)(F)F (stereo unspecified),-76.24%
7,Cc1nccn1-c1ccc(=O)n(CCNC(=O)c2ccccn2)n1,-133.3%
8,CCOC(=O)N1CCN(c2nc(CCN)nc3sc(C)c(C)c23)CC1,65.93%
9,Cc1nc2c(c(NC3CCN(Cc4ccccc4)CC3)n1)CCNCC2,78.1%
10,CNS(=O)(=O)c1cccc(C(C)NCc2ccc(C)o2)c1 (stereo unspecified),21.13%
11,Cc1nc(-n2cnnc2)ccc1-c1cccc2c1CCNC2,68.26%
12,CN1CCc2nc3c(c(N)c2C1)CCCN3C,-6.547%
13,CC(C)(C)C1CC(=O)Nc2c1cnn2Cc1ccco1 (stereo unspecified),-56.11%
14,CC1CCN(C(CNC(=O)CCn2cccn2)c2cccs2)CC1 (stereo unspecified),-77%
15,CC(C(=O)NN1CCOCC1)n1nc(C(F)(F)F)c(Cl)c1C1CC1 (stereo unspecified),-94.38%
16,COc1ccc(C2CCCN2C(=O)NCCCn2cccn2)cc1 (stereo unspecified),-95.69%
17,CCOc1cccc(C(C)NC(=O)N2CCC(C(N)=O)CC2)c1 (stereo unspecified),-34.65%
18,CCS(=O)(=O)CCNC(=O)NC(C)c1cc(C)sc1C (stereo unspecified),-122.2%
19,O=C(O)C(F)(F)F.O=C(c1ccncc1F)N1CC[C@@H]2CN(c3ncccn3)CCO[C@@H]2C1,-33.14%
20,COc1cc2nc(C)n(CC(=O)NCCC(C)C)c(=O)c2cc1OC,-84.85%
21,COc1ncccc1CNC1CCc2c(ccc(=O)n2CC2CC2)C1.O=C(O)C(F)(F)F.O=C(O)C(F)(F)F (stereo unspecified),-69.76%
22,O=C(NCC1CC1)c1cc2c(s1)CCN2c1ncccn1,-131.9%
23,CC(C)(C(=O)NCC1CCN(Cc2cccnc2)C1)c1ccccc1 (stereo unspecified),51.87%
24,O=C(NCCc1cccs1)NC1CCN(c2ncccn2)CC1,-296.1%
25,Cn1cc(CN2CC[C@H]3O[C@H](C(=O)NC4CC4)CC[C@H]32)c2ccccc21.O=C(O)C(F)(F)F,22.79%
26,CC(=O)N(C)C(c1cccc(F)c1)c1ccccn1 (stereo unspecified),-75.26%

row,SMILES,Percent Effect
1,Fc1cccc(N2CCCC3(CN(Cc4cccnc4)CCO3)C2)c1.O=C(O)C(F)(F)F.O=C(O)C(F)(F)F.O=C(O)C(F)(F)F (stereo unspecified),64.23%
2,CC(=O)NCc1ccc(C(=O)N2CCCC(n3cncn3)C2)o1 (stereo unspecified),-131.6%
3,CCN(Cc1nc(COC)no1)C(=O)CCn1c(C)cc2ccccc21,5.524%
4,CN(C)C1CCN(c2cc(-c3ccccc3)nc3ccnn23)C1 (stereo unspecified),51.07%
5,NC(=O)C1CN(Cc2c(O)ccc3oc4c(c23)CCCC4)CCO1 (stereo unspecified),-24.38%
6,CCSc1ncc(CN2CCC(O)(CN3CCOCC3)C(C)(C)C2)cn1 (stereo unspecified),16.41%
7,CC(C)CN1CCC(NCCNc2cccnc2)CC1,78.75%
8,O=C(Cn1ccc2c(Cl)cccc21)N1CCCC1,-3.751%
9,O=C(O)C(F)(F)F.O=C(O)C(F)(F)F.c1cncc(CO[C@H]2CN(Cc3ccco3)[C@@H]3COC[C@H]23)c1,-20%
10,CCOc1ccc(S(=O)(=O)N(CCOC)Cc2ccncc2)cc1F,-28.24%
11,Cc1cnc(N2C[C@@H]3CN(Cc4ccco4)CCC[C@]3(C(=O)O)C2)nc1.O=C(O)C(F)(F)F,-71.37%
12,CNc1oc(-c2cc(S(=O)(=O)N3CCCC3)c(C)o2)nc1C#N,-60.45%
13,O=C(O)C(F)(F)F.O=S(=O)(C1CC1)N1CCC2(CCCN(c3ncccn3)C2)C1 (stereo unspecified),-10.57%
14,c1ccc(CN2CCC3(COCc4cnc(NCC5CC5)nc43)C2)cc1 (stereo unspecified),50.22%
15,COCCC(=O)N1CCC2(COCc3cnc(-c4cccnc4)nc32)C1 (stereo unspecified),-64.26%
16,CC(Nc1cnn(C)c(=O)c1Cl)c1ccc(F)c(F)c1 (stereo unspecified),-61.95%
17,Cc1cc(C)c(CNCC(O)c2ccc(F)c(F)c2)c(C)c1.Cl (stereo unspecified),92.75%
18,CS(=O)(=O)N1CCOCC2(CCN(Cc3ccoc3)CC2)C1.O=C(O)C(F)(F)F,-77.45%
19,O=C(O)C(F)(F)F.O=C(c1ncccn1)N1C[C@H]2CCC[C@@]2(COc2ccccn2)C1,12.48%
20,CN(C)C(=O)CC1CC2(CCN(Cc3cccs3)CC2)c2ccccc21.O=C(O)C(F)(F)F (stereo unspecified),22.44%
21,Cc1cc(C)c(CNC(=O)NCC2Cc3ccccc3O2)c(=O)[nH]1 (stereo unspecified),-144.1%
22,Cn1cc(C2CCCN2C(=O)c2cnc(-c3ncccn3)s2)cn1 (stereo unspecified),-23.4%
23,O=C(Cn1ccc2sccc2c1=O)NC1CCCCC1,-23.53%
24,COc1ccc(C(C(=O)O)N(C)CCN2CCCC2)c(C)c1 (stereo unspecified),-56.58%
25,CCc1nnc(CN2CCN(c3cccc(OC)c3)C(=O)C2)o1,-165.5%
